“And” between values parts separate entries of the source, which are not always exact repeats. Equal entries are not always repeated. Screen size: about 5,500 compounds; about 2,000 (36%) were called active. Roughly 18% stayed inconclusive and do not appear here. No stated cut-off is given here; in the data, active means normalized growth mostly below about 0.91 (no sharp cut-off); inconclusive means no clear call, values can overlap the other calls; inactive means mostly above about 0.92. Some of the results follow.
Test: chemical genetic growth profiling, strain panel (AID 1159580);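 further: tested at 20 µM; growth read once vehicle control cultures reached saturation at 30 °C; 1 = growth at the plate median or of vehicle wells; lower values mean less growth of the strain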
Settings: S. cerevisiae deletion strains, growth OD

Measured: normalized growth

C[C@]12CC[C@H](O)C[C@H]1CCC1C2CC[C@]2(C)[C@@H](C3=CC(=O)OC3)[C@@H](O)C[C@]12O (stereo partly drawn)
inactive: locus YBR021W, strain FUR4, hits give low values 1.02 | locus YBR229C, strain ROT2, hits give low values 1.02 | locus YCL029C, strain bik1, hits give low values 1.01 | locus YDL035C, strain GPR1, hits give low values 1.08 | locus YDL074C, strain BRE1, hits give low values 1.1 | locus YDL101C, strain DUN1, hits give low values 1.02 | locus YDL185W, strain tfp1, hits give low values 0.974 | locus YDL192W, strain arf1, hits give low values 1.02 | locus YDR101C, strain arx1, hits give low values 1 | locus YDR150W, strain NUM1, hits give low values 1.03 | locus YDR162C, strain NBP2, hits give low values 1.03 | locus YDR318W, strain mcm21, hits give low values 0.998 | locus YDR388W, hits give low values 0.984 | locus YDR502C, strain sam2, hits give low values 1.01 | locus YEL061C, strain CIN8, hits give low values 1.02 | locus YER110C, hits give low values 0.997 | locus YER155C, strain BEM2, hits give low values 1 | locus YER167W, strain BCK2, hits give low values 1.02 | locus YGL078C, strain dbp3, hits give low values 0.982 | locus YGL086W, strain mad1, hits give low values 1 | locus YGL248W, strain PDE1, hits give low values 1.05 | locus YGR078C, strain PAC10, hits give low values 1.03 | locus YGR135W, strain pre9, hits give low values 1 | locus YGR229C, strain SMI1, hits give low values 1.13 | locus YGR252W, strain gcn5, hits give low values 0.962 | locus YHR030C, strain SLT2, hits give low values 1 | locus YHR079C, strain IRE1 (second series), hits give low values 0.983 | locus YHR079C, strain IRE1, hits give low values 0.982 | locus YHR094C, strain hxt1, hits give low values 0.982 | locus YHR129C, strain ARP1, hits give low values 1.03 | locus YHR200W, strain rpn10, hits give low values 0.995 | locus YIL066C, strain RNR3, hits give low values 1.03 | locus YIL073C, strain SPO22, hits give low values 1.07 | locus YIL125W, strain kgd1, hits give low values 1.02 | locus YIR030C, strain dcg1, hits give low values 0.994 | locus YJL095W, strain BCK1, hits give low values 1.07 and 0.981 | locus YJL134W, strain LCB3, hits give low values 1.02 | locus YJL168C, strain set2, hits give low values 0.975 | locus YJL187C, strain SWE1 (second series), hits give low values 1.04 | locus YJR043C, strain POL32, hits give low values 1.06 | locus YJR066W, strain TOR1, hits give low values 0.968 | locus YKL009W, strain mrt4, hits give low values 1.01 | locus YKL068W, hits give low values 0.994 | locus YKL085W, strain MDH1 (second series), hits give low values 0.996 | locus YKL085W, strain MDH1, hits give low values 0.996 | locus YKL190W, strain CNB1, hits give low values 1.02 | locus YKR001C, strain vps1, hits give low values 1.03 | locus YLR039C, strain RIC1, hits give low values 1.15 | locus YLR058C, strain SHM2, hits give low values 1.04 | locus YLR102C, strain apc9, hits give low values 0.989 | locus YLR113W, strain HOG1, hits give low values 0.975 | locus YLR262C, strain YPT6, hits give low values 1.16 | locus YLR268W, strain sec22, hits give low values 1 | locus YLR330W, strain CHS5, hits give low values 1.02 | locus YLR342W, strain FKS1 (second series), hits give low values 1.05 | locus YLR371W, strain rom2, hits give low values 1 | locus YLR418C, strain cdc73, hits give low values 1.01 | locus YML016C, strain PPZ1, hits give low values 1.03 | locus YML032C, strain rad52, hits give low values 1 | locus YML124C, strain tub3, hits give low values 0.987 | locus YMR078C, strain ctf18, hits give low values 0.986 | locus YMR223W, strain ubp8, hits give low values 1 | locus YMR307W, strain GAS1, hits give low values 1.19 | locus YNL067W, strain RPL9B, hits give low values 1.01 | locus YNL153C, strain GIM3, hits give low values 1.04 | locus YNL183C, strain NPR1, hits give low values 0.93 | locus YNL233W, strain BNI4, hits give low values 1.06 | locus YNL250W, strain rad50, hits give low values 1.01 | locus YNL271C, strain bni1, hits give low values 0.999 | locus YNL298W, strain CLA4, hits give low values 0.994 | locus YNL307C, strain MCK1, hits give low values 0.98 | locus YNR052C, strain pop2, hits give low values 0.987 | locus YOL006C, strain TOP1, hits give low values 1.27 | locus YOL012C, strain htz1 1.03 | locus YOL147C, strain pex11, hits give low values 0.993 | locus YOR061W, strain CKA2, hits give low values 1.03 | locus YOR069W, strain VPS5, hits give low values 1.02 | locus YOR136W, strain idh2, hits give low values 0.991 | locus YOR144C, strain elg1, hits give low values 0.989 | locus YOR184W, strain ser1, hits give low values 1.05 | locus YOR231W, strain MKK1, hits give low values 0.982 | locus YOR316C, strain cot1, hits give low values 1 | locus YPL256C, strain CLN2, hits give low values 1.03 | locus YPR119W, strain clb2, hits give low values 0.982 | locus YPR141C, strain kar3, hits give low values 0.997 | locus YPR163C, strain tif3, hits give low values 0.997 | locus YPR167C, strain met16, hits give low values 0.99 | strain wtn01, hits give low values 1.02

— PubChem BioAssay AID1159580 (chemical genetic matrix, 2015)
